Experimental findings from PubChem BioAssay (NCATS) are described below.

Holding throughout (test): qHTS profiling for inhibitors of Plasmodium falciparum proliferation (AID 504749); further: nearly all actives have a fitted effect of over 60% in size
What all share (conditions): P. falciparum in erythrocytes, SYBR Green DNA, 72 h; series mostly up to 28.7 µM

In one test the test system is 7G8. Summed up:
(§1)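 Three-day growth assay of blood-stage parasites in erythrocytes (0.3% parasitemia, 2.5% hematocrit) at 37 C, 5% CO2, quantified by SYBR Green DNA staining after overnight detergent lysis.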

In a further test the test system is AA1029. Summed up:
as §1

In a further test the test system is AS120. Summed up:
as §1

The test system of another test is ATS189. Summed up: as §1
The next test has as its system ATS95. The method in brief: as §1
The subject of the next test is C2A. Summed up:
as §1

The test system of another test is CP185. Summed up:
as §1

The test system of a further test is CP191. Summed up:
as §1

In a further test the test system is CP192. The method in brief: as §1
A further test concerns CP194. The method in brief: as §1

Records with an inconclusive call do not appear. The source made the active and inactive calls. The call rests on the fitted dose curve; in most records, active means well fitted inhibition curve with a large enough effect; inconclusive means small, poorly fitted or top-dose-only effect; inactive means flat fitted curve, though single readings scatter.
Potency means the concentration at half of the fitted maximal effect.

Turning to `CCCCCCCCCCCCCCCC[N+](C)(C)Cc1ccccc1`, the Potency was 3.16 µM (active) in the test on 7G8; 3.16 µM (active) with AA1029; 1 µM (active) with AS120; 3.55 µM (active) in the test with ATS189; 3.55 µM (active) in the test with ATS95; 10 µM (active) in the test with C2A. Further, the Potency was 0.501 µM (active) with CP185, 1 µM (active) in the test with CP191, 9.53 µM (active) in the test with CP192 and 12 µM (active) in the test on CP194.
Regarding `CC(NCCC(c1ccccc1)c1ccccc1)c1ccccc1` (stereo unspecified), the Potency in the test with 7G8 is 2.24 µM (active); in the test on AA1029, 12.6 µM (active); in the test on AS120 it was 11.2 µM (active); in the test on ATS95, 11.2 µM (active); in the test with C2A, 10 µM (active); in the test with CP185, 8.91 µM (active). Further, the Potency is 10 µM (active) with CP191 and 15.1 µM (active) in the test with CP194.
As to `CCCCCCCCCCCCCC[N+](C)(C)C`, the Potency in the test on 7G8 was 2.24 µM (active); in the test on AA1029, 4.47 µM (active); with AS120, 5.62 µM (active); in the test with ATS189 it was 5.62 µM (active); in the test with ATS95, 7.08 µM (active); with C2A, 3.98 µM (active). Besides, the Potency was 5.62 µM (active) with CP185, 4.47 µM (active) in the test with CP191, 6.01 µM (active) in the test on CP192 and 6.75 µM (active) with CP194.
As to `Nc1c2ccccc2nc2ccccc12`, the Potency with 7G8 was 3.16 µM (active); in the test with AA1029 it was 7.08 µM (active); in the test with AS120 it was 12.6 µM (active); in the test on ATS189, 7.08 µM (active); with ATS95, 11.2 µM (active); in the test with CP185, 8.91 µM (active). The Potency with CP191 was 11.2 µM (active); in the test with CP192 it was 12 µM (active).
`O=C(Nc1ccc(Cl)cc1)Nc1ccc(Cl)c(Cl)c1`: the Potency is 0.501 µM (active) in the test on 7G8; 5.62 µM (active) in the test on AA1029; 2.24 µM (active) in the test with AS120; 3.16 µM (active) with ATS189; 3.16 µM (active) with ATS95; 3.16 µM (active) in the test with C2A. The Potency in the test with CP185 is 2.51 µM (active); in the test with CP191, 2.82 µM (active); in the test on CP192, 9.53 µM (active); in the test on CP194, 6.01 µM (active).
As for `CN1CCC(Nc2ncc3ncnc(Nc4ccc(F)c(Cl)c4)c3n2)CC1`, the figures for the Potency with 7G8, with AA1029 and with C2A were 2.51 µM (active), 10 µM (active) and 11.2 µM (active), respectively.
Take `CCCCCCCCCCCCCCCC[n+]1ccccc1`: the Potency was 5.01 µM (active) with 7G8; 5.01 µM (active) with AA1029; 7.94 µM (active) in the test on AS120; 6.31 µM (active) in the test with ATS189; 7.94 µM (active) in the test with ATS95; 4.47 µM (active) in the test with C2A. Also, the Potency with CP185 was 7.94 µM (active); with CP191 it was 4.47 µM (active); in the test on CP192 it was 7.57 µM (active); with CP194, 6.75 µM (active).
As to `O=[N+]([O-])c1ccc(O)c2ncccc12`, the Potency was 11.2 µM (active) in the test on 7G8, 10 µM (active) in the test with AS120, 12.6 µM (active) with C2A and 12.6 µM (active) in the test with CP191.
`CN1CCCN(C(c2ccccc2)c2ccc(Cl)cc2)CC1` (stereo unspecified): the Potency in the test with 7G8 is 8.91 µM (active); in the test with AA1029 it was 7.94 µM (active); in the test with AS120 it was 11.2 µM (active); with ATS189, 10 µM (active); with ATS95 it was 11.2 µM (active); in the test on C2A, 11.2 µM (active). Also, the Potency in the test on CP191 is 10 µM (active).
Consider `Nc1ccc2cc3ccc(N)cc3nc2c1`, for which, in the test on 7G8, the Potency is 2.24 µM (active).
For the compound `O=S(=O)(O)c1ccc2nc(-c3ccccc3)[nH]c2c1`, the Potency result with 7G8, with AA1029, in the test with AS120, with ATS189, with ATS95 and in the test on C2A was “inactive” each time. In addition, the Potency entry with CP185, in the test with CP191, with CP192 and in the test on CP194 was “inactive” each time.
Regarding `Nc1ncnc2nc[nH]c12`, the Potency entry in the test with 7G8, in the test with AA1029, with AS120, with ATS189, with ATS95 and with C2A was “inactive” each time. Further, the Potency result in the test with CP185, with CP191, in the test on CP192 and in the test with CP194 was “inactive” in each case.
